# High-throughput results as filed in PubChem.
# Most compounds without a hit are left out; they make up all but 2.4% or so of the library.
# Dyrk1A ADPGlo: rat Dyrk1A kinase inhibitors, primary screen, biochemical, single point, plate reader | hit rate 0.43% among 310,000 | inhibition, % at 12.5 µM | Dual specificity tyrosine-phosphorylation-regulated kinase 1A (Rattus norvegicus), Q63470 | AID 504441, 2011 | ADP-Glo luminescence, NFATc1 peptide;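 also: plate controls were vehicle with enzyme for no effect and no enzyme for full effect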
# GSIS activator: GLuc luminescence reporter in INS-1E cells, primary screen for activators of glucose-dependent secretion of insulin; INS-1E GLuc reporter insulin secretion, 2-3 h; activation, % at 16.6 µM; hit rate 0.61% among 370,000;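 active = lowest replicate activation of at least 40%, so every replicate reaches that level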;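 also: 0% = median of neutral control wells and 100% = median of IBMX positive control wells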
# MITF act: activators of MITF-driven TRPM1 promoter reporter, primary screen, cell-based, SK-MEL-5, luciferase, single point | AID 588334, 2011 | hit rate 0.75% among 300,000 | SK-MEL-5 TRPM1-promoter luciferase, 24 h; % of positive control, neutral wells = 0 | activation, % at 12.5 µM;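 active = mean activation of at least 80% with every replicate also reaching 80%; inconclusive = mean reaches 80% but some replicate falls short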;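 also: 0% = neutral control wells and 100% = parthenolide positive control wells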
# miR122 inh: miR-122 Renilla sensor signal increase in Huh7, primary screen, miR-122 inhibitor project, cell-based, single point, plate reader | activation (reporter increase), % at 12.5 µM | Huh7 miR-122 Renilla luciferase sensor, 48 h; neutral wells = 0, positive control = 100 | hit rate 0.3% among 340,000 | AID 602342, 2012;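 active = mean replicate activation score at least 90 and every replicate individually at or above 90; inconclusive = only one of the two criteria met; inactive = neither criterion met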;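 also: higher luciferase means less miR-122 activity so hits act as miR-122 inhibitors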
# NSD2 inh: NSD2 histone methyltransferase inhibitors, primary screen, biochemical, AlphaScreen, single concentration, set 2 | Histone-lysine N-methyltransferase NSD2 (Homo sapiens), O96028 | NSD2 peptide methylation, 120 min | inhibition, % at 12.5 µM | hit rate 0.54% among 310,000 | AID 743445, 2014
# Wnt act: Wnt/beta-catenin pathway activators, primary screen, cell-based, plate reader, single point | activation, % at 9.35 µM | AID 743398, 2014 | Wnt/beta-catenin reporter cell assay, activator | hit rate 1.2% among 300,000; in the data active = activation above about 30%, passing the limit was not always enough; inconclusive = no clear call, values can overlap the other calls;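 also: 0% = neutral control wells and 100% = positive control wells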
# * = called active by the depositor; ? = inconclusive; nt = not tested or not shown; + = active, no number; ! = not confirmed by another sample; [ ] = dose if it differs, or a comment. Rule as the data show it, unless noted: active = inhibition above about 50%; inactive = the rest.
SMILES,Dyrk1A ADPGlo,GSIS activator,MITF act,miR122 inh,NSD2 inh,Wnt act
O=C(C[C@H]1C=C[C@@H](NC(=O)Nc2ccc3c(c2)OCO3)[C@@H](CO)O1)NCc1ccccc1,nt,-3,nt,nt,nt,nt
COc1ccccc1OCc1cc(C(=O)N2CC3C[C@@H]4CC2C[C@H](C3)C4)no1,nt,-11,89*,nt,-1,23
CCc1ccc2oc(C(=O)Nc3nonc3CC)c(C)c2c1,2,17,90*,1,7,27
COc1cc(NCc2ccccc2O)c2ncccc2c1,0,-26,-5,nt,-1,-1
COc1ccccc1NC(=O)c1ccc2[nH]c(C)c(C)c2c1,2,22,28,-3,3,40*
C[C@H]1CN([C@@H](C)CO)C(=O)c2cc(NC(=O)Cn3cnnn3)ccc2O[C@H]1CN(C)S(=O)(=O)c1ccc(Cl)cc1,nt,32,nt,-4[16.7 µM],nt,nt
CCCCn1c(NC(C)CC)nc2c1c(=O)[nH]c(=O)n2C (centres undefined),-3,129*,5,nt,1,nt
O=C(COC(=O)c1cccnc1Nc1ccccc1F)NC1CC1,-5,nt,6,nt,-2,3
C/C=C/c1ccc(C2[C@H]3CNC[C@@H]2N3Cc2cc(-c3ccccc3)on2)cc1 (some centres undefined),nt,72*!,nt,nt,nt,nt
COc1ccc(/[N+]([O-])=C/c2ccoc2)cc1,-1,nt,106*,-3,nt,41*
COc1ccc(C2=Nn3c(nnc3-c3ccccc3F)SC2)cc1OC1CCCC1,14,55,3,-1,nt,36*
COc1ccccc1OCc1cc(-c2ccccc2)no1,1,5,95*,nt,-1,nt
CSc1nnc(-c2ccncc2)n1/N=C/c1cn(-c2ccccc2)nc1-c1ccc(Cl)cc1,nt,-23,nt,-5,-2,11
Cc1cccc(NC(=O)CSc2ncnc3sc(C)c(C)c23)n1,1,-2,1,nt,1,3
CCCOc1ccc(CN(C(=O)c2cccc(OC)c2)C2CCS(=O)(=O)C2)cc1 (centres undefined),-4,0,5,-4,0,-1
Cc1cc(Cl)ccc1OCCCC(=O)N1CCCCC1,nt,-11,100*,-8,-3,nt
C[C@@H]1CCCCO[C@@H](CN(C)Cc2ccncc2)[C@H](C)CN([C@H](C)CO)C(=O)c2cc(NC(=O)Nc3cccc4ccccc34)ccc2O1,nt,4,nt,-2[16.7 µM],nt,nt
COCC(=O)Nc1ccc2c(c1)OC[C@H](C)N(C(=O)c1ccccc1F)C[C@@H](C)[C@@H](OC)CN(C)C2=O,nt,-6,nt,5[16.7 µM],nt,nt
CO[C@H]1CN(C)C(=O)c2ccc(NC(=O)c3cccc(F)c3)cc2OC[C@H](C)N(C)C[C@H]1C,nt,-4,nt,16[16.7 µM],nt,nt
O=C(COC(=O)c1ccccc1F)Nc1ccc2c(c1)OCCO2,7,2,10,-4,-3,41*
Cc1ccc(S(=O)(=O)N(C)C[C@@H]2Oc3ccc(NC(=O)Cc4cn(C)c5ccccc45)cc3CC(=O)N([C@H](C)CO)C[C@@H]2C)cc1,nt,-4,nt,-11[16.7 µM],nt,nt
COc1cc2sc3cc(NCC[C@@H]4CCCN4C)ccc3c(=O)c2cc1OC,34,3,97*,-4,nt,21
Cc1noc(C)c1NC(=O)Nc1ccc2c(c1)C(=O)N([C@H](C)CO)C[C@@H](C)[C@@H](CN(C)Cc1ccccc1)OCCCC[C@H](C)O2,nt,1,nt,6[16.7 µM],nt,nt
Cc1cccc(-c2nc(C#N)c(NC3CCCCC3)o2)c1,9,nt,100*,9,0,nt
O=C(Nc1nccs1)c1c(O)c2c([nH]c1=O)CCCC2,-8,-12,50,-1,-2,50*
COc1ccc(CC(=O)OCn2nnc3ccccc3c2=O)cc1OC,16,44*,8,-8,-2,-1
O=C(O)C(Cc1ccccc1)N1C(=O)/C(=C/C=C/c2ccco2)SC1=S (centres undefined),-1,12,-9,-12,+,0
CO[C@H]1CN(C)C(=O)c2ccc(NC(C)=O)cc2OC[C@@H](C)N(C(=O)CN(C)C)C[C@H]1C,nt,9,nt,-6[16.7 µM],nt,nt
O=C1NC(=S)/C(=C\c2ccc(-c3ccccc3Cl)o2)S1,3,-26,0,nt,12,2
CN(Cc1cccs1)C(=O)c1ccc(S(=O)(=O)N2CCCCC2)cc1,-4,-4,0,nt,0,-3
